# Test results from article PMC4336329 (PLoS ONE, 2015).
# The whole screen tested about 310,000 compounds, of which about 14,000 (4.5%) showed an effect of 50% or more. The effect is printed as a negative number. This excerpt belongs to a sample that is enriched for strong results.
# Target: human ether-à-go-go-related gene (hERG) potassium channel (human, UniProt Q12809)
# Assay: primary screen, population patch clamp on CHO cells stably expressing hERG; higher = less effect of the substance
# 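Further: peak tail current of the secondary pulse compared with the same well before compound.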
# Chain of human ether-à-go-go-related gene (hERG) potassium channel (Q12809 whole entry, looked up): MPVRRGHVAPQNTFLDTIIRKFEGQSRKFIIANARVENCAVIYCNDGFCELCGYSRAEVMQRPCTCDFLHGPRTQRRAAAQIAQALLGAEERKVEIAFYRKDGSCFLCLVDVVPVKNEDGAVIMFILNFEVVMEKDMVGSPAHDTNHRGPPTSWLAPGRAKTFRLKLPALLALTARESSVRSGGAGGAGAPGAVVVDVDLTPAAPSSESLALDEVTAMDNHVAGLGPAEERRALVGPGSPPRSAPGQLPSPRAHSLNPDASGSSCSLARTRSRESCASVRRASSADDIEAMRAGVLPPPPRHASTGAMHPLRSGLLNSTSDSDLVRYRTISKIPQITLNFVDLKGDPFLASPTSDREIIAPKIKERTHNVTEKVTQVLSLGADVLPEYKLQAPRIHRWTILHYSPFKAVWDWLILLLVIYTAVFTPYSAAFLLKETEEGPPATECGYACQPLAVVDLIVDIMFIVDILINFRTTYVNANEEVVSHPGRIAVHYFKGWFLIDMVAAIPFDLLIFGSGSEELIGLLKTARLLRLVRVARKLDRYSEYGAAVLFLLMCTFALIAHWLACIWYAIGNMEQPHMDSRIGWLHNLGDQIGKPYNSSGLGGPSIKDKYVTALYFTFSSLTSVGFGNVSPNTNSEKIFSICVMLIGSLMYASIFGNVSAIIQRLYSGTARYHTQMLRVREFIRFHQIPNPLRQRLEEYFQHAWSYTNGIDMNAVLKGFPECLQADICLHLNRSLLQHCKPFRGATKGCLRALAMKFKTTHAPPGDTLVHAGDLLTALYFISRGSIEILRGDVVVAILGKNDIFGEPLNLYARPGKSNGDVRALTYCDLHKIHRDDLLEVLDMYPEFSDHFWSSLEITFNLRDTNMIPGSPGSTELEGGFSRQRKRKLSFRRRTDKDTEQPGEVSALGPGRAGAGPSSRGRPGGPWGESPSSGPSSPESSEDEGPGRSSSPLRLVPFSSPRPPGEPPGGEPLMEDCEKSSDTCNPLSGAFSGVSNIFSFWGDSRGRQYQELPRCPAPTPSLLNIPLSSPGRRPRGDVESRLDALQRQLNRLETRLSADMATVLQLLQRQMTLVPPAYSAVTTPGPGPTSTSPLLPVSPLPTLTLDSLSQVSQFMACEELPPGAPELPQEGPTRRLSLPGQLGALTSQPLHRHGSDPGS
row,SMILES,"hERG current change (%, negative = inhibition) at 10uM [%]"
1,COc1ccc(C(OCC(O)CNCCc2ccc(S(N)(=O)=O)cc2)c2ccc(OC)cc2)cc1 (stereo not drawn),-43.2
2,CCn1ncc(Br)c1C(=O)Nc1ccc(Cl)cn1,-7.49
3,CC(C)NC(=S)N(CCc1ccncc1)C(C)C,17.3
4,CCOC(=O)C1(CCOC)CCN(CC(C)Cc2ccc3c(c2)OCO3)CC1 (stereo not drawn),-43.1
5,O=C(NCc1ccccc1)C1CCCN(S(=O)(=O)c2ccc(Br)cc2)C1 (stereo not drawn),23.4
6,COc1ccccc1N1CCN(C(=O)c2cc(-c3cccs3)on2)CC1,-22.7
7,COCCCNC(=O)CCc1c(C)nc2c(-c3ccc(F)cc3)c(C)nn2c1C,-38.5
8,Cc1[nH]n(-c2ccccc2)c(=O)c1-c1ccc(Cl)cc1,9.3
9,CSc1ccc(CN2CCN(C(C)C)C(CCO)C2)cc1 (stereo not drawn),-24
10,O=C(Nc1ccccc1)c1ccc(S(=O)(=O)NCc2ccco2)cc1,-11.6
11,Cc1cccc(NC(=O)c2cccc(N3C(=O)C4C5CCC(C5)C4C3=O)c2)c1C (stereo not drawn),-7.75
12,CCOC(=O)c1cccc(N2C(N)=NC(N)=NC2(C)C)c1.Cl,-1.9
13,CCCC(=O)Nc1sc(C)c(C)c1C#N,2.9
14,Cc1ccc(Nc2cc(C)c3c(O)cccc3n2)cc1C.Cl,19
15,COc1ccc(S(=O)(=O)n2nc(-c3cc(OC)c(OC)c(OC)c3)cc2N)cc1OC,-2.63
16,COc1cccc(CNCCc2cccc(F)c2)c1OC.O=C(O)C(=O)O,-5.22
17,Clc1ccc(Cl)c(OCCCCN2CCCCC2)c1,-59.2
18,O=C(CCS(=O)(=O)c1ccccc1)Nc1ccc(Cl)cn1,-3.42
19,Cc1ccc(-c2nnc(SCC(=O)Nc3nccs3)n2N)cc1,-10.4
20,Cc1ccc(/C=C/C(=O)N(Cc2cccs2)C2CCS(=O)(=O)C2)cc1 (stereo not drawn),-79
21,Cc1cccc(N2C(=O)C(CC(=O)Nc3cccc(F)c3)N(CCc3ccncc3)C2=O)c1 (stereo not drawn),-43.6
22,O=C(O)c1ccc(Br)cn1,9.73
23,O=c1[nH]c(=O)n(Cc2ccc(F)cc2)c(O)c1C=NCC1CCCO1 (stereo not drawn),-13
24,Cc1ccc(SCCOCCN2CCOCC2)cc1.Cl,-1.55
25,CCc1c(O)nc(SCC(=O)Nc2nc3ccccc3s2)n(-c2ccc(C)cc2)c1=O,-17.8
26,COc1ccc(-c2cc(=O)oc3c(C)c(OCC(=O)Nc4cccnc4)ccc23)cc1,-11.6
27,CCc1ccc2c(COC(=O)C3CSC4(C)CCC(=O)N34)cc(=O)oc2c1 (stereo not drawn),-61.1

row,SMILES,"hERG current change (%, negative = inhibition) at 10uM [%]"
1,O=C1C2C3C=CC(C3)C2C(=O)N1c1ccc(N2CCN(c3ccccn3)CC2)c([N+](=O)[O-])c1 (stereo not drawn),-18.6
2,CN(C)c1ccc(C(CNS(=O)(=O)c2ccc([N+](=O)[O-])cc2)N2CCCC2)cc1 (stereo not drawn),-47.2
3,CCN(CC)CCCNC(=O)COc1ccc2oc3c(c2c1)CCCC3.Cl,-45.7
4,CCOC(=O)N1CCN(Cc2nc3cc(NC(=O)CC(C)C)ccc3n2CC)CC1,-8.18
5,CN(C)C(=O)c1cc2cc(Br)ccc2s1,-3.77
6,O=C(/C=C/c1cccs1)N1CCCC1,33.1
7,Cc1cccc(S(=O)(=O)N2CCC(CO)(Cc3ccccc3)CC2)c1,-2.74
8,O=C(CN1C(=O)/C(=C/c2ccc(C(F)(F)F)cc2)Sc2ccccc21)NCCCN1CCOCC1,-65.6
9,Cc1onc(-c2ccccc2)c1C(=O)OCc1nnc(-c2ccc([N+](=O)[O-])cc2)o1,-71.5
10,Cc1cc(=O)n2c3ccccc3n(CC(O)CN3CCN(CCO)CC3)c2c1C#N (stereo not drawn),-16
11,CC1CCN(C(=O)CSc2ccc(-c3ccccc3)nn2)CC1,-11.8
12,COc1ccc(C(=O)N2CCN(c3ccc(C)cc3C)CC2)cc1OC,-68.5
13,CCCCOc1ccc(-n2nc(C)cc2C)nn1,-16.3
14,C=CCSc1nnc(NC(=O)CSc2nc3ccccc3[nH]2)s1,9.74
15,COc1cc(C(=S)N2CCC(Cc3ccccc3)CC2)ccc1OCC(N)=O,-46.8
16,CC(=O)c1ccc(S(=O)(=O)NC2CC(=O)N(c3ccc(Cl)cc3)C2)cc1 (stereo not drawn),-34.8
17,Cc1ccc(Nc2cccccc2=O)cc1,-4.5
18,COC(=O)c1sccc1NC(=O)C1CCCCC1C(=O)O (stereo not drawn),14.7
19,CC1CCCCN1C(=O)Cc1ccc(Cl)cc1 (stereo not drawn),-11.1
20,CC(=O)N1CCN(c2ccccc2NC(=O)COc2cc(C)cc(C)c2)CC1,-52.4
21,COc1ccc(Nc2nc(-c3ccccc3F)nc3ccccc23)cc1OC,0.695
22,Cc1cccc(N(C(=O)c2nsc(Cl)c2Cl)C(C(=O)NC2CCCC2)c2ccc(O)cc2)c1 (stereo not drawn),-2.24
23,COc1ccc(NC(=O)c2noc(C(C)C)c2[N+](=O)[O-])cc1,6.44
24,CCOCCCn1c(=N)c(C(N)=S)cc2c(=O)n3cccc(C)c3nc21,-82.6
25,CN(C)C=O.Cc1ccc(S(=O)(=O)N(C)C)cc1NC(=S)Nc1ccc2[nH]c(=O)[nH]c2c1,76.2
26,CN(CC(=O)Nc1cccc(F)c1)C(=O)/C=C/c1ccc(Br)s1,13.2
27,COc1ccc(CCNC(=O)C(=O)NCc2ccc(C)cc2)cc1OC,-1.57
